The values below come from PubChem BioAssay AID624418 (National Center for Advancing Translational Sciences (NCATS), 2012).

The structures appear in SMILES notation. The whole screen tested about 410,000 compounds, of which about 530 (0.13%) were called active. Entries that show only a call come without a potency. Roughly 5% stayed inconclusive and do not appear here. The call rests on the fitted dose curve; in most records, active means well fitted inhibition curve with a large enough effect; inconclusive means small, poorly fitted or top-dose-only effect, or another doubt; inactive means no such curve, though single readings can be large or run the other way. Only a selection was taken, and actives are over-represented in it overall.
Potency means the concentration at half of the fitted maximal effect.

The assay in a line: qHTS of GLP-1 Receptor Inverse Agonists: Cytotox Screen.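 Further: loss of luciferase light is scored as toxicity.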 The note with it: HEK293 cAMP-luciferase reporter cells, luminescence, 24 h; series mostly up to 38.3 µM. From the text: The overall goal of this project was to develop a novel assay for discovering small molecule ligands for class B1 G protein-coupled receptors (GPCRs). Very few agonists (or inverse agonists) with generally weak activity for this entire group of physiologically important receptors are known to date. To establish proof-of-principle that this critical bottleneck can be overcome with a suitable screening approach, our studies focused on the class B1 receptor for glucagon-like peptide-1 (GLP-1R), a potential therapeutic target for diabetes and neurodegenerative disease.
The assay was developed using a cell-based functional readout. Toward this goal, stably transfected HEK293 cell clones were established that co-express (i) a cAMP-responsive luciferase reporter gene, and (ii) constitutively active GLP-1R that upon ligand interaction inhibit (inverse agonists) the luciferase activity. In addition, two control cell lines were developed: (i) one that express only the cAMP-responsive reporter gene to enable initial exclusion of GLP-1R independent effects of candidate probes; and (ii) one with the reported gene cloned with another constitutively active orphan receptor GPR119 to enable exclusion of GLP-1R independent inhibitor effects of candidate inverse agonists.
To that end, this assay was optimized for 1536-well format and screened against the MLSMR. Then the same collection was run in this cytotoxicity assay where inhibition was the undesired outcome.
NIH Molecular Libraries Probe Production Network [MLPCN]
NIH Chemical Genomics Center [NCGC]
PI Name: Martin Beinborn, Tufts Medical Center
Six ul of cell suspension (200 cells/uL in DMEM + 10% Nu serum + 1% pen-strep) is dispensed in a white solid 1536-well plate. The plates are incubated for 12 hours at 37 deg C at 5% CO2 followed by addition of 23 nL compounds. After 24 hr incubation at 37 deg C and 5% CO2, 3 uL of luciferase assay detection reagent is added. A luminescence read is obtained on the PerkinElmer Viewlux after 12 min incubation at room temperature.
Take `C=CC(=O)Nc1ccc(Nc2ccnc(Nc3ccc(N4CCN(C)CC4)cc3)n2)cc1`: the Potency was 10 µM (active).

As to `COc1ccc(-c2nc3cnccn3c2NC2CCCCC2)cc1-c1cccc(Cl)c1`, the Potency entry was “inactive”.

As to `COc1ccccc1OC(=O)c1ccc(C)c(S(=O)(=O)N2CCOCC2)c1`, the Potency result was “inactive”. Then `CCOC(=O)[C@]12Cc3cc(OC)ccc3[C@H]1N(C(C)C)C(=O)c1ccccc12`, with “inactive”; and `COc1ccc(CS(=O)/C(Cl)=C(/Cl)C(=O)Nc2ccc(OC)nc2)cc1` (stereo not given), with 3.98 µM (active); and `O=C(Nc1ccc(Cl)cn1)Nc1cccs1`, with “inactive”. Then `NS(=O)(=O)c1ccc(NC(=O)COC(=O)c2c3c(nc4ccccc24)/C(=C\c2ccc4c(c2)OCO4)CCC3)cc1`, with “inactive”; and `Cc1cccc(Cn2cccc(C(=O)Nc3ccc4c(c3)OCCO4)c2=O)c1`, with “inactive”; and `C=CCC[C@@H](Cc1ccc(F)cc1)C(=O)OC[C@H](Cc1c[nH]c2ccccc12)NC(=O)[C@@H](CC=C)CC(=O)N(CCO)Cc1ccccc1`, with “inactive”. Then `O=C(c1cc(S(=O)(=O)N2CCOCC2)ccc1F)N1CCC2(CC1)OCCO2`, with “inactive”; and `Cc1nnc(NC(=O)c2cccn(Cc3cccc(F)c3)c2=O)s1`, with “inactive”; and `NC(=O)c1sc2nc3c(c(-c4ccccc4)c2c1N)CCC3`, with “inactive”. In the case of `O=C1N[C@H](Cc2c[nH]c3ccccc23)COC(=O)[C@H](Cc2ccc(F)cc2)C/C=C\C[C@H]1CC(=O)N(CCO)Cc1ccccc1`, the Potency result was “inactive”.

Turning to `Cc1cc(C)c2c(c1)cc(C)c1nnc(SCC(=O)Nc3cc(C)on3)n12`, the Potency is 10 µM (active). Take `c1cc2c(c(NC3=NCCCS3)c1)CCCC2`: the Potency entry is “inactive”.

`CC(C)c1ccc(C=NNc2ccc([N+](=O)[O-])cn2)cc1`: the Potency result was “inactive”. Then `CCC1(CC(C)c2ccccc2)C(=O)NC(=O)NC1=O` (stereo not given), with “inactive”; and `O=C(Nc1nnc(-c2ccccc2)o1)c1cccc(S(=O)(=O)N2CCOCC2)c1`, with 10 µM (active); and `CCOc1ccc2nc(Nc3nc4ccc(NC(C)=O)cc4s3)sc2c1`, with “inactive”.

Regarding `CCN(CC)CCCC(C)n1c2nc(=O)[nH]c(=O)c-2nc2cc(Cl)ccc21` (stereo not given), the Potency result is “inactive”. Take `Cc1ccc(NC(=O)N(Cc2ccc3c(c2)OCO3)C2CCN(Cc3ccccc3)CC2)cc1F`: the Potency result was “inactive”. Then `CCc1ccc(OCC(=O)N2CCN(CC(=O)Nc3ccccc3Cl)CC2)cc1`, with “inactive”; and `O=C(Nc1ccc(OC(F)(F)F)cc1)c1ccc2c(c1)no[n+]2[O-]`, with 11.2 µM (active). In the case of `COc1cccc2sc3cc(NCC[C@@H]4CCCN4C)ccc3c(=O)c12`, the Potency result was “inactive”.

`Nc1ccc(-c2sc(N)nc2-c2ccccc2)cc1`: the Potency result was “inactive”.
